Assay outcomes: PubChem BioAssay, National Center for Advancing Translational Sciences (NCATS)
D1 antag = antagonists of human D1 dopamine receptor. P21728. HEK293 TREx D1 cells, calcium flux, dopamine EC80; hits give low values. activity change, negative = inhibition, % at 10 µM. 3.2% of 360,000 active; in the data active = activity change below about -30%; note: % is set by controls: 0 for no effect and ±100 for the full control effect
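Cells carrying a force-coupled, tetracycline-inducible human D1 receptor report calcium flux. Each well gets a 10 s baseline, compound with 180 s monitoring, then an EC80 dopamine stimulus with a second 180 s kinetic read.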
TRHR PAM = TRH receptor (human) allosteric enhancement | P34981 | TRHR cells, fluo-8 calcium fluorescence, EC20 TRH enhancement | enhancement, % at 2 µM | 0.66% of 360,000 active | AID 493056; in the data active = enhancement above about 30%; note: 0% is about no effect
Target sequence (P34981 whole entry, looked up): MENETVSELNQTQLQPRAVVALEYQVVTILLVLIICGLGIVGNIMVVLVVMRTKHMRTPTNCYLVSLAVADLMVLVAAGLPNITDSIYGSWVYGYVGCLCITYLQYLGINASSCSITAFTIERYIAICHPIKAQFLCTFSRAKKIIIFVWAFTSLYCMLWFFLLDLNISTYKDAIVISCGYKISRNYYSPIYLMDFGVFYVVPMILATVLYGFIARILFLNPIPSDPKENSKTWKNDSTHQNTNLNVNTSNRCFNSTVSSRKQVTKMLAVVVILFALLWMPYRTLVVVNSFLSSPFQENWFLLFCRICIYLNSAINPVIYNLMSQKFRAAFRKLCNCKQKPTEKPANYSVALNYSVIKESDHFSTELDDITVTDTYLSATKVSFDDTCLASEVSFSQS
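TRHR-expressing cells loaded with fluo-8 calcium dye were read kinetically (ex 480/em 530) during compound addition, then stimulated with an EC20 of TRH (10 nM final). Enhancement of the Gq-mediated intracellular calcium response was scored.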
TRHR agonist = activates the human TRH receptor | P34981 | TRHR cells, calcium flux fluo-8, FDSS agonist mode | activation, % at 2 µM | 0.18% of 360,000 active; note: 0% is about no effect
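Steps: seed TRHR cells overnight; add fluo-8 no-wash Ca dye, RT 30 min–1.5 h; record 10 s baseline; pin-transfer compounds; monitor fluorescence 1 cycle/s for the agonist window. Calcium increases flag candidate agonists.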
D1 potentiator = human D1 dopamine receptor positive modulation; potentiation, % at 10 µM; P21728; HEK293 TREx D1 cells, calcium flux, dopamine EC20 potentiation; 0.036% of 360,000 active; in the data active = potentiation above about 30%; note: 0% is about no effect
D1 ag = agonists of human D1 dopamine receptor; activation, % at 2 µM; 1% of 360,000 active; HEK293 T-REx D1 cells, calcium flux, agonist mode; note: 0% is about no effect
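Tetracycline-induced HEK293 TREx D1 cells, force-coupled to calcium signalling, were dye-loaded with a no-wash calcium kit. Compound was pin-added after a 10 s baseline. Fluorescence was read kinetically at 1 cycle/s for 180 s, with calcium rises flagged as agonism.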
Starred values were filed as active, the others as inactive; x = no result given; ! = not confirmed by another sample. A selection: hits, their analogues and other compounds. The true share with any hit is near 4.7%. Cut-off read from the data, not from the text of the source, unless noted: active = activation above about 30%; inactive = the rest.

SMILES	D1 antag	TRHR PAM	TRHR agonist	D1 potentiator	D1 ag
CCOC(=O)c1nn(-c2ccc(C)cc2)c(=O)c2c(N)scc12	-12	3	0	6	0
COc1ccc(-c2[nH]ncc2CN2CCCC(C(=O)c3ccc(OC)cc3OC)C2)cc1 (centres undefined)	-31*	13	1	-6	3
COc1ccc(C(=O)Nc2nnc(SCC(=O)NCC3CCCO3)s2)cc1OC (centres undefined)	-30*	-6	0	-12	3
CCc1ccc(CNC(=O)CSc2cc(=O)n(CC)c3ccccc23)cc1	-1	4	0	2	3
Cc1ccc(C(CNS(=O)(=O)c2ccc(C)cc2)N2CCN(C)CC2)cc1 (centres undefined)	-8	5	0	-1	9
COc1ccccc1Oc1ccc(S(=O)(=O)NCc2ccccn2)cc1	-54*	6	0	-8	14
O=S(=O)(c1ccccc1)c1nc(-c2ccco2)oc1SCc1ccc(F)cc1	-6	-5	2	3	21
COc1ccc(Cl)cc1S(=O)(=O)N1CCN(S(=O)(=O)c2ccc3c(c2)OCCO3)CC1	-8	5	0	5	3
CCN(CC(=O)Nc1ccccc1OC)C(=O)CCc1ccccc1	7	39*	0	5	-3
CS(=O)(=O)c1ccc(C(=O)CN2C(=O)NC3(CCCc4ccccc43)C2=O)cc1 (centres undefined)	-12	-11	0	5	1
CCN(CCCc1ccccc1)CCCc1ccccc1	-19	-8	0	-5	22
CC(C)Oc1ccc(/C=N/NC(N)=S)cc1	-8	3	-2	-4	2
CC(=O)c1c(C)oc2c(Cl)cc(NS(=O)(=O)c3ccc(Cl)cc3)cc12	-13	8	0	-5	-1
CCOC(=O)CSc1nc2ccccc2n1CC(=O)NC(C)(C)C	-15	30*	1	-4	1
O=C(COc1cccc(C(F)(F)F)c1)Nc1cccnc1	-31*	-4	0	0	2
Cn1c2ccccc2c(=O)c2c(=O)n(C3CCCCCC3)c(C3CCCCC3)nc21	-27	-7	29	5	121*
O=C1Cc2cc(NS(=O)(=O)c3cc(F)ccc3F)cc3c2N1CCC3	-60*	10	0	-4	1
CC(C)Cn1c(/C=C/c2ccccc2)nc2ccccc21	8	-1	-1	-3	6
CCOc1cc(/C=N/NC(=O)C(=O)NCc2cccnc2)ccc1O	-35*	-1	0	-3	-1
COc1ccccc1CN1CCC(CNS(=O)(=O)c2cc(-c3cc(C)no3)ccc2OC)CC1	-7	-3	0	-2	8
COc1ccc(C2CC(=O)c3cc(-c4nc(-c5cccc(Cl)c5)cs4)c(=O)[nH]c3C2)cc1OC (centres undefined)	7	20	4	4	0
Cc1cc(NC(=S)Nc2ccc(C)c(Cl)c2)n[nH]1	-39*	1	0	-4	1
O=C(CC(c1ccccc1)c1ccccc1)Nc1ncn[nH]1	-36*	5	0	-5	1
CCCN(C(=O)CCc1nc(-c2ccc(OC)cc2)no1)c1ccccc1F	-7	0	0	-2	6
CCn1nc(C)c2c(-c3ccccc3)cc(=O)n(C(C)C(=O)NCc3cccc(OC)c3)c21 (centres undefined)	-7	18	0	-5	3
SMILES	D1 antag	TRHR PAM	TRHR agonist	D1 potentiator	D1 ag
CC1(CCc2ccc3c(c2)OCO3)NCCc2c1[nH]c1ccccc21 (centres undefined)	-38*	-7	2	-5	128*
Cc1ccc(S(=O)(=O)N(C)C)cc1NC(=S)N1CCN(Cc2ccc3c(c2)OCO3)CC1	-14	-2	1	-6	5
CCOC(=O)Cc1c(C)nc2cc(-c3ccc(C(C)(C)C)cc3)nn2c1C	-39*	2	1	-6	1
Cc1cccc(NC(=O)CN2C(=O)C3(SCC(=O)N3c3ccccc3)c3ccccc32)c1 (centres undefined)	-36*	3	-2	-1	5
CCN(CC)S(=O)(=O)c1ccc2[nH]cc(C(=O)NCCN3CCCCCC3)c(=O)c2c1	10	19	-1	-5	3
Cc1ccc(NC(=O)CNC(=O)Cn2c(C)cc3ccccc3c2=O)cc1F	5	-3	0	0	0
COC(=O)CCn1c(C)cc(C(=O)COc2ccccc2C(N)=O)c1C	-56*	23	0	-8	19
COc1ccc(Cn2c(SCc3ccc(C(=O)NC(C)c4ccccc4)cc3)nc3cccnc32)cc1 (centres undefined)	-2	5	1	1	7
COC(=O)c1ccc(Cl)cc1NC(=O)N(Cc1ccc(OC)cc1)C1CCN(C(C)=O)CC1	12	-5	3	2	2
COc1ccc(CCCc2nnc(SCC(=O)Nc3ccc(OC)cc3)o2)cc1	-5	-4	-1	0	-1
COc1ccc(-c2noc(CNS(=O)(=O)c3ccc(NC(C)=O)cc3)n2)cc1OC	4	1	1	-3	5
Cc1ccc2c(c1)C(c1ccccc1)N(C(=O)c1ccc(OC(C)C)cc1)CC(=O)N2 (centres undefined)	-4	-1	0	1	3
Cc1nn(C)c(C)c1N1C(=O)c2cccc3c(N)ccc(c23)C1=O	-27	22	135*	6	356*
Cc1ccc(NC(=O)C2CCCN(S(=O)(=O)c3ccc4c(c3)oc(=O)n4C)C2)cc1Cl (centres undefined)	-31*	4	0	-2	2
NNC(=S)Nc1c(F)cc(F)cc1Br	5	-3	1	-2	2
CCc1ccc(-n2nc(CO)c(C(=O)NCc3cccs3)n2)cc1	13	1	-1	-2	3
COCCn1c(-c2ccco2)csc1=Nc1cccnc1	6	-2	0	1	1
Cc1cccc(NC(=O)CSc2nc3c(oc4ccccc43)c(=O)n2Cc2ccco2)c1	0	-2	0	-2	0
CCOC(=O)C1[C@H]2C(=O)N(C(C)c3ccc(OC)cc3)C[C@]23C=C[C@H]1O3 (some centres undefined)	-41*	-3	0	2	0
C=CCN1C2CCCC1CC(NC(=S)Nc1ccc(Cl)cc1)C2 (centres undefined)	-84*	3	2	-1	23
COc1cccc(CN2c3ccccc3-c3nc(SCC(=O)Nc4ccccc4Cl)ncc3S2(=O)=O)c1	-6	9	2	-1	4
